This is one part of a sample in which hits are shown more often than they occur.
Pf Dd2 inh: Plasmodium falciparum Dd2 growth inhibition; P. falciparum Dd2 growth, SYBR Green, 72 h; Potency, µM (series often up to 28.9 µM), usual class: inhibitors; hit rate 4.3% among 120,000; active = well fitted inhibition curve with a large enough effect; also: nearly all actives have a fitted effect of over 65% in size
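Readout: SYBR Green fluorescence, 485 nm excitation, 535 nm emission, after ~16 h lysis at 37C. Before that, Dd2-infected red cells (2.5% hematocrit) grew 72 h with compound, 29 uM top final concentration.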
Of the large screens only hits and unclear results are named; the others gave an inactive call.

CN1CCC(N[C@H]2CC(C)(C)[C@@H]3C[C@@](C)(O)CC[C@]23CCC(=O)NCCN2CCOCC2)CC1	none
COCCNC(=O)[C@H]1C[C@H](Oc2cccnc2)CN1C(=O)NCC(C)C	none
CN1c2cc(C(N)=O)ccc2C(=O)N2CCCCC21 (stereo unspecified)	none
COc1ccc(-c2cn3c(n2)sc2cc(C(=O)NCCCN4CCN(C)CC4)ccc23)cc1	Pf Dd2 inh 2.5µM
COCCN1C(=O)CCC2(C(=O)NCCCc3ccccc3)CCCC=C12 (stereo unspecified)	none
CC(=O)N1CC2(Cc3ccccc31)CN(C(=O)C1CCCC1)C2	none
CCOC(=O)C1=CN(CC(=O)Nc2cc(C)ccc2C)S(=O)(=O)N=C1C	none
CC(C)(C)OC(=O)NCCCC(=O)N1CCN(c2cccc(C=O)c2)C(=O)C1	none
O=C(Cc1ccccc1Cl)N1CCC[C@H]1c1nc(-c2ccccc2)no1	none
COCCn1c(=O)c2c(n1Cc1ccccc1)CN(Cc1cccnc1OC)CC2	none
CCn1ccnc1CN1CCC(Oc2ccccc2OC)(C(=O)O)CC1	none
CC1=C[C@@H](CNC(=O)CCC(=O)O)[C@H](C(C)C)C[C@H]1CC(=O)NCc1ccccn1	none
COc1ccc(/C=C/C(=O)Nc2sc3c(c2C(N)=O)CCCC3)cc1	none
COCCN1C(=O)c2cccn2CC1CNC(=O)CN1CCCCCC1 (stereo unspecified)	none
O=C1NC[C@@H](CCC(=O)N2CCOCC2)N2C[C@@H](NCc3ccc(F)cc3)C[C@@H]12	none
Cc1oc2ccn(Cc3cccc(F)c3)c(=O)c2c1C(=O)N(C)Cc1ccccc1	none
CCC(=O)C1=C(c2ccc(F)cc2)N(C(=O)CC)n2c(nnc2-c2ccc(OC)cc2)S1	Pf Dd2 inh 3.2µM
O=C(NC1CCCC1)c1ccc2c(c1)N(Cc1ccc(F)cc1)C(=O)c1ccccc1S2	none
CN1CCCCCC1C(=O)N1CCC(N2CCC(C(=O)NCc3ccccn3)CC2)CC1 (stereo unspecified)	none
O=C(NCC1CCCN(C(=O)c2ccccn2)C1)c1ccc(-c2ccccc2)cc1 (stereo unspecified)	none
O=C(c1cccc(F)c1)N1CCOC[C@H](Oc2cccnc2)C1	none
CC(C)CNC(=O)C1CC(c2ccc(F)cc2)=NO1 (stereo unspecified)	none
Cc1ccc(CN2Cc3[nH]cnc3C[C@H]2c2nc(-c3ccc4ccccc4c3)no2)cc1	none
COc1ccc(-c2nn(C)c3sc(C(=O)N4CCN(c5ccccc5F)CC4)cc23)cc1OC	none
COc1ccc(-c2noc(N3CCC(C(=O)Nc4ccc(OC)c(OC)c4)CC3)n2)cc1	none
CCOc1ccc(-c2cn3c(n2)sc2cc(C(=O)NCCCN4CCCCCC4)ccc23)cc1	Pf Dd2 inh 2.24µM
CC(C)(C)OC(=O)N1CCC(c2c(C(=O)Nc3ccc4c(c3)OCO4)cnn2-c2ccc(F)cc2F)CC1	Pf Dd2 inh 12.6µM
C[S+](=O)([O-])N1CC2(CCCCN2Cc2ccc(Cl)cc2)Cc2ccccc21 (stereo unspecified)	none
Clc1ccc(Nc2c(-c3ccccc3Cl)nc3ccc(Cl)cn23)cc1	none
CC1CCN(CC2CCCN(C(=O)COc3ccc(F)cc3)CC2)CC1 (stereo unspecified)	none
COc1cccc(NC(=O)c2cnc3c(c2)N(C(=O)Cc2ccccc2OC)CCC3)c1	none
O=C(c1ccncc1)N1CCCC(c2noc(COc3ccccc3F)n2)C1 (stereo unspecified)	none
COc1ccc(CC(=O)N[C@H]2[C@H](O)[C@H](O)C[C@@H]2c2ccc(C(F)(F)F)cc2)cc1	none
COc1ccc(CC(=O)NCCc2sc(-c3ccc(Cl)cc3)nc2C)cc1OC	none
Cc1nn2c(c1-c1ccccc1-c1ccccc1)N(Cc1cccc(O)c1)CCC2	Pf Dd2 inh 0.79µM
Cc1nn(CC(=O)NCc2cccs2)c(=O)c2nc(C(C)C)sc12	none
CC1(C)[C@H](Cc2cc(COc3ccccc3)on2)C[C@@H]1NC1CCOCC1	Pf Dd2 inh 10µM
Oc1ccc(Cl)cc1Nc1nc2ccccc2n2cnnc12	none
O=C(c1ccncc1)N1CCCN(Cc2cccnc2)c2ccccc21	none
CCc1ccc2oc(C(=O)NCC(c3ccc(OC)cc3)N3CCCCC3)c(C)c2c1 (stereo unspecified)	Pf Dd2 inh 10µM
CCOc1cc(=O)n2c(c1C(=O)Nc1cc(OC)c(Cl)cc1OC)CCCC2	none
COc1ccc(-c2nc(C)nc3c2CN(C(=O)c2ccc4c(c2)OCO4)CC3)cc1	none
O=C(c1n[nH]c2ccccc12)N1CCC(Cc2noc(C3CCOCC3)n2)C1 (stereo unspecified)	none
Cc1cc(CNC(=O)c2cc(-c3ccccc3)cc3c2OCCN3C)no1	none
COc1ccc(C[C@H](NC(=O)C2=C[C@@H](NS(=O)(=O)c3cccc(C(F)(F)F)c3)[C@@H](O)[C@H](O)C2)C(N)=O)cc1	none
COCCN1C(=O)c2ccccc2C(C(=O)NCCCOC(C)C)C12CCCCC2 (stereo unspecified)	none
CCOc1ccccc1NC(=O)c1c(NCc2ccc(C)o2)sc2c1CCCCC2	Pf Dd2 inh 13µM
COc1ccc(-c2cn3cc(C(=O)N4CCCC4)nc3c(=O)n2CC2CC2)c(F)c1	Pf Dd2 inh 8.91µM
CNC(=O)CN1CCCC(N2CCN(c3ccccc3F)CC2)C1 (stereo unspecified)	none
NC(=O)COc1ccc(C(=O)N[C@@H]2CN(C(=O)Nc3cccc(C(F)(F)F)c3)CCC[C@H]2O)cc1	none
COc1cccc([C@@H]2CN(C(=O)c3oc(C)nc3C)C[C@H]2C(=O)O)c1OC	none
CC(=O)Nc1ccc(S(=O)(=O)N[C@H]2CO[C@H]3[C@@H]2OC[C@@H]3Nc2nccc(C(C)(C)C)n2)cc1	none
